The whole screen tested about 38,000 compounds, of which about 1,200 (3.2%) showed an effect of 50% or more. The median lay at about -58%. This is one part of a sample in which strong results are shown more often than they occur.
Tested on: Plasmodium falciparum
Experiment: Calibr Malaria Delayed Death Assay SOP
Format: functional, organism-based
Design: scale not given: in the data most compounds retested in dose-response had high values
Conditions: concentration 4.99e-06 (unit not given; other assays of the set use mol/L)

Compound	Percent Effect [%]
Cc1ccc(C2CN(CCS(C)(=O)=O)CCO2)c(C)c1 (stereo unspecified)	-57.06
Cc1ccc(-c2cnc3n2CCN(C)C32CCN(CC3CC3)CC2)cc1.O=C(O)C(F)(F)F.O=C(O)C(F)(F)F.O=C(O)C(F)(F)F	38.95
COC1COC2(CCN(Cc3cccc(C#N)c3)CC2)C1.O=C(O)C(F)(F)F (stereo unspecified)	-4.356
COc1cccc(CN(C)Cc2cc(C#N)ccc2F)c1OC	-37.67
COc1cccc(OC)c1CN1CC(=O)N(c2ccc(C)cc2)CC1C (stereo unspecified)	75.45
Cc1cc(C)c(Cn2cncn2)cc1CN1CC[C@H]2CC[C@@H](C1)N2	12.41
Cc1[nH]c(=O)[nH]c(=O)c1CN1CCCC(CCc2ccc(F)c(F)c2)C1 (stereo unspecified)	-43.91
CCOCCN1CCN(CCc2ccc3c(c2)CCO3)CC1	-44.63
Cc1cnccc1CN1CC[C@@](C)(O)[C@H](Oc2cccc(F)c2)C1	38.73
Oc1ccc2oc3c(c2c1CN1CCOCC1)CCCC3	15.46
O[C@H]1[C@H](n2cc(CN3CCCC3)nn2)c2ccccc2C12CCNCC2	62.81
CN(C)[C@@H]1CCN(c2ncccn2)[C@H]1Cc1ccncc1.O=C(O)C(F)(F)F.O=C(O)C(F)(F)F	-10.95
CCN1Cc2ccccc2CC2(CCN(CC(=O)O)CC2)C1=O.O=C(O)C(F)(F)F	-102.3
COc1ccc(-c2cc(N)ccn2)c(OC)c1OC	-13
CO[C@H]1CNC[C@@H]1NC(=O)c1cc(C)nc2c(C)c(C)ccc12	-1.359
COCCn1cnnc1CCNc1cc(C)nc2ccnn12	-117.5
CCOC(=O)Cn1ccc(NC(=O)Cc2ccccc2F)n1	-129.4
O=C(Nc1cc(C(F)(F)F)c[nH]c1=O)C1CCCO1 (stereo unspecified)	-102.8
Cc1nc(C)c(CC(=O)N2C[C@H]3CC[C@@H]2CN(c2cnccn2)C3)s1	-79.94
CCc1nc(C2CCCN2CC(=O)Nc2cc(C)nn2C)no1 (stereo unspecified)	-146.1
CN1CCC(C2CCN(Cc3cccc(-n4cccn4)c3)CC2)C1 (stereo unspecified)	85
CCN1CCC(CNc2nccc(C)n2)(N(C)C)CC1	-52.36
CC(C)CN(C(=O)Nc1cccnc1)C1CC1	-3.552
CN(C)C1CCN(c2cc(-c3ccccc3)nc3ccnn23)C1 (stereo unspecified)	51.07
CCN1CCC(CNCc2cc(OC)ccc2OC)C1 (stereo unspecified)	56.22
COc1nccnc1-c1cc(NC2CCNCC2)nc2[nH]ccc12	-131.1

Compound	Percent Effect [%]
Clc1snnc1CN1CCN(c2nccs2)CC1	-49.26
COc1cc(-c2n[nH]c(CCN)n2)cc(OC)c1OC	-46.27
CC(CNC(=O)NCc1ccoc1)N1CCc2sccc2C1 (stereo unspecified)	-8.458
COc1cccc(CN2CCCCC2CN2CCOCC2)c1F (stereo unspecified)	2.016
Cc1cccc(N2CCOCC3(C2)CN(c2cncnc2)C(=O)CO3)n1 (stereo unspecified)	-72.37
Cc1ccc(-c2nc(CN3CCCC3Cn3cncn3)co2)cc1 (stereo unspecified)	-9.69
c1cncc(NCCNC2CCCNC2)c1 (stereo unspecified)	-4.225
COC(=O)c1cccc(C(=O)N(C)Cc2cccc(F)c2)c1	-135.6
O=C1[C@H]2CC[C@H](CN(c3ncnc4ccsc34)C2)N1CC1CC1	-91.86
CC(C)n1cnnc1CCNCc1cn(CCC(N)=O)c2ccccc12	-17.79
CN(C)c1ccc(CNC2=NCCCN2)cc1.I	-57.09
Oc1ccc(Cl)cc1CNCc1cccc(C(F)(F)F)c1	88.68
COc1cccc(CNC(=O)N2CCN(Cc3cc(C)on3)CC2)c1	-21.77
COc1ccc(-c2nc3c([nH]2)CCCNC3=O)cc1OC	-190.2
Cc1nc(CNC(=O)Nc2cc(C(F)(F)F)c[nH]c2=O)cs1	-139.2
Cc1nc(CCN)cc(N2CCOc3ccc(Cl)cc3C2)n1	34.3
CN(C)[C@@H]1CCN(S(=O)(=O)c2cn(C)cn2)[C@H]1Cc1cccnc1.O=C(O)C(F)(F)F.O=C(O)C(F)(F)F.O=C(O)C(F)(F)F	-62.43
COC1CCCN(C2CCN(c3cccc(-c4csc(C)n4)c3)CC2)C1 (stereo unspecified)	-26.41
CC(=O)NC1CCCN(C(=O)NCc2cccnc2N(C)C)C1 (stereo unspecified)	-14.71
O=S(=O)(C1CC1)N1CC[C@H](OCC2CC2)[C@@H]1Cc1ccncc1	-74.15
Cc1cncc(C(=O)N[C@@H]2CC[C@@H](N3CCOCC3)[C@@H]2O)c1	-132.2
CC(C)Nc1ncccc1C(=O)NCc1ncc[nH]1	-116.1
COCCN(C)C[C@@H]1CN(C(=O)NC2CCCCC2)C[C@@H]1CO	-45.61
Cc1cnc(CN2CCN(c3ccnc(-c4ccccc4)n3)CC2)cn1	-117.9
O=S(=O)(C1CC1)N1CCC2(COCc3cnc(NCC4CC4)nc32)C1 (stereo unspecified)	-35.4
Cn1cc(CNC2CCCOc3c2ccc2ccccc32)cn1 (stereo unspecified)	61.58

Compound	Percent Effect [%]
Cc1cccc(CS(=O)(=O)NCC(O)Cc2ccccc2)c1 (stereo unspecified)	-12.6
COCCN1CC[C@@H](O)[C@@H]1Cc1ccccc1.O=C(O)C(F)(F)F	-35.17
COC(=O)NCC(=O)NCC(C)(C)c1cccc(C(F)(F)F)c1	46.67
O=C(c1ccccc1)N1CC[C@H]2C[C@H](c3nccs3)O[C@@H]2C1	-4.41
CN1CCC(CNC(=O)c2cccc(CN3CCCCCC3)c2)C1 (stereo unspecified)	-131.1
Cc1[nH]c(=O)[nH]c(=O)c1CN1CCCC(CCc2ccccc2F)C1 (stereo unspecified)	-31.73
COc1cccc(CN2CCC3(CCN(c4ncc(F)cn4)CC3)C2)c1.O=C(O)C(F)(F)F	-47.02
CC1(C)CN(C(CNS(N)(=O)=O)c2ccc(Cl)cc2)CCO1 (stereo unspecified)	-0.7806
COc1cc(CN2CCCC2)ccc1Oc1ccc2c(c1)CC(CN)O2 (stereo unspecified)	58.6
O=C(O)C1(O)CCN(c2ccc3cccc(Cl)c3n2)CC1	-181.1
CCNc1ncc(CN(CCN(C)C)Cc2ccc(C)s2)cn1	37.82
CCn1ccc(NS(=O)(=O)c2cccc(COC)c2)n1	-78.42
COc1ccc(-c2csc3c2c(N)nc(=O)n3CCCN(C)C)cc1	54.04
CO[C@H]1CCN(Cc2ccoc2)C[C@@H]1Cc1ccccc1.O=C(O)C(F)(F)F	66.03
CCN(c1ccc(C(=O)NCc2cc[nH]n2)cc1)C(C)C	57.8
CN1CC[C@H]2[C@H](C[C@@H](CN3CCCC3)N2c2nccs2)C1.O=C(O)C(F)(F)F.O=C(O)C(F)(F)F.O=C(O)C(F)(F)F	72.73
c1ccc2oc(CCCN3CCc4cncnc4C3)nc2c1	-82.49
Cn1ccnc1SCCNC1CCN(c2ncccn2)CC1	-15.99
CC(C)CC(=O)N1CCC2(CC1)OC(C(N)=O)Cn1ccnc12.O=C(O)C(F)(F)F (stereo unspecified)	-41.43
CC(C)c1nnc(CN2CC(n3cccn3)Cc3ccccc32)o1 (stereo unspecified)	-227.8
COc1ncc(CN2C[C@@H]3CC[C@@](O)(c4ccc(C)cn4)[C@@H]3C2)cn1.O=C(O)CC(O)(CC(=O)O)C(=O)O	-80.6
CN(C)S(=O)(=O)N1CCOCC1CC(=O)NCCOc1ccccc1 (stereo unspecified)	-2.235
CC(Cn1cccn1)NC(=O)NCc1ccnc(OC2CCCC2)c1 (stereo unspecified)	-91.81
Cc1ccc(N2CCCC(NCc3cnc(C)s3)C2)nn1 (stereo unspecified)	-130.3
CCSCc1cccc(NCc2cccnc2)c1	-120.6
Cc1ncccc1C(=O)Nc1cccc(OCC(F)F)n1	-105.7

Compound	Percent Effect [%]
CC(C)(C)OCC1CN(CC2CC2)S(=O)(=O)c2cnccc2O1 (stereo unspecified)	-18.82
Cc1cnn(CC2CCCN2Cc2nnc(C)o2)c1 (stereo unspecified)	-118.7
O=C(c1ccccn1)N1CCc2ncnc(-c3ccncc3)c2CC1	-17.27
O=C(O)C(F)(F)F.O=C(O)c1cc(NS(=O)(=O)c2ccc(Cl)s2)ccc1N1CCOCC1	-83.84
CNc1cc(C)nc(N2C[C@H](NC(=O)C3CCOCC3)[C@@H](C3CC3)C2)n1	-47.54
COCC(=O)N1CCC2(CCN(c3cnn(C)c3)C2=O)C1 (stereo unspecified)	-59.68
CC(=O)N(C)c1nc(CN2CCCC2c2cnn(C)c2)cs1 (stereo unspecified)	-87.18
Fc1cccnc1Oc1cc(F)c(CN2CCCC2)c(F)c1	13.36
O=C(N1CCCC1)N1CCC2(CCCN(CCOc3ccccc3)C2)C1.O=C(O)C(F)(F)F (stereo unspecified)	-4.272
Cc1ccnc(NC(=O)c2ccc(Br)o2)c1	-122.7
COc1ccc(CN(C)CC(=O)c2ccc3[nH]c(=O)[nH]c3c2)cc1F	-24.42
COc1ccc(OC)c(Sc2ncccc2C(=O)N(C)CCC#N)c1	-164.4
COCCNCC1(O)CCCN(Cc2ccc(F)c(F)c2)C1=O (stereo unspecified)	23.01
CS(=O)(=O)c1ccc(NC(=O)NC2(c3cccc(F)c3)CC2)cc1	-42.46
Cc1ccc(S(=O)(=O)N2CCN(Cc3ccncc3)CC2)c(Cl)c1	0.628
Cc1ccc(C(=O)N2CCC3(CCCC3)CC2)c(=O)[nH]1	-40.97
CC(=O)N1CCC(C(=O)NCCc2c[nH]c3cc(C)ccc23)CC1	-74.03
OC(COc1ccccc1)CN1CCN(c2nccs2)CC1 (stereo unspecified)	-10.76
CNS(=O)(=O)c1cccc(C(C)NCc2ccco2)c1 (stereo unspecified)	0.2758
Fc1cccc(CN2CCOC3(COCCN(CC4CC4)C3)C2)c1.O=C(O)C(F)(F)F.O=C(O)C(F)(F)F (stereo unspecified)	61.62
CCc1ccc(CNC(=O)Cn2ccc3sccc3c2=O)cc1	-94.67
O=C(c1ccnc(N2CCOC(C(F)(F)F)C2)c1)N1CCCC1 (stereo unspecified)	-34.44
Cc1ccsc1CN(C)Cc1ncccc1C(=O)O	-86.93

From ChEMBL document CHEMBL3988442, “University of Dundee, Small-Polar-MMV Screening Library” (2021)
